{"source": "the supplement of paper PMC11417369", "note": "± gives the standard deviation of the averaged measurements. The full ranking holds about 25,000 sequences; the median of “ln(normalized median fluorescence intensity)” is about 10, and the highest 2% start at about 12. Shown is part of a subset that was picked to be rich in the highest values.", "data": [{"tested_on": "PfAP2-G AP2 domain (GST-tagged)", "assay": "gcPBM binding intensity (ln(normalized median fluorescence intensity)); higher = stronger DNA binding", "outline": "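Alexa488 anti-GST antibody, scanned at 488 nm, detected GST-tagged P. falciparum DNA-binding domains that had been expressed in E. coli and incubated for 1 h on an Agilent 4 × 180k array. The array carried primer-extended double-stranded 36-bp intergenic genomic probes and negative controls. Binding intensity is the highest Masliner-normalised natural-log median intensity across replicate spots of either orientation of each probe.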", "values": [{"sequence": "AAATATATATTCAAAAGTACACAATTTGTTAATAAT [XGTACX_site8917]", "gcPBM binding intensity (ln)": "11.4 ± 0.82"}, {"sequence": "ATGTATGTAATAAAAAGTACATATGTTCATAATAAA [XGTACX_site842]", "gcPBM binding intensity (ln)": "11.4 ± 0.57"}, {"sequence": "AACAGATAAAAGGGTACACACATATATACCTGTACA [CACACA_site4285]", "gcPBM binding intensity (ln)": "11.7 ± 0.99"}, {"sequence": "AACAGATAAAAGGGTACACACATATATACATGTACA [CACACA_site225]", "gcPBM binding intensity (ln)": "11.6 ± 0.88"}, {"sequence": "AACAATGTTTTCTTGTGTACACATCATTAAAGAAAA [XGTACX_site4726]", "gcPBM binding intensity (ln)": "11.6 ± 0.88"}, {"sequence": "AAAAAAAAATTAAAAACACACATATATATATATATA [CACACA_site1580]", "gcPBM binding intensity (ln)": "9.9 ± 0.67"}, {"sequence": "GTATGTATATATGTATGTACTTATGTATCATTATTA [XGTACX_site2438]", "gcPBM binding intensity (ln)": "11.2 ± 0.83"}, {"sequence": "TGAATATAACAAATATGTACTTAAAATTGTTATATT [XGTACX_site5679]", "gcPBM binding intensity (ln)": "11.1 ± 0.76"}, {"sequence": "AAAAAAAAAAAAAGTACACACATACATATAAATATA [CACACA_site8533]", "gcPBM binding intensity (ln)": "11.5 ± 0.86"}, {"sequence": "TTCATCTTAAAATTGGGTACATAACACAAAGTATAA [XGTACX_site1894]", "gcPBM binding intensity (ln)": "11.3 ± 0.93"}, {"sequence": "TATAATATAAAAATGAGTACATAGATAATAATATTT [XGTACX_site2376]", "gcPBM binding intensity (ln)": "11.3 ± 0.74"}, {"sequence": "ATTTTGATAACCGTACGTACATATATATATATATAT [XGTACX_site6605]", "gcPBM binding intensity (ln)": "11.8 ± 0.85"}, {"sequence": "ATTTTATTAATTTGGTGTACTTAATTTATATTTTTC [XGTACX_site4947]", "gcPBM binding intensity (ln)": "11.6 ± 0.92"}, {"sequence": "TTGTGTACATATTAAGTGCATATATATATATATATA", "gcPBM binding intensity (ln)": "11.7 ± 1.2"}, {"sequence": "TACATATTTTTTATGTGTACATATTTTTTATGTGTA [XGTACX_site443]", "gcPBM binding intensity (ln)": "11.4 ± 0.76"}, {"sequence": "ATACATATATAAATACGTACATATATAATTATATAT [XGTACX_site8178]", "gcPBM binding intensity (ln)": "11.6 ± 0.93"}, {"sequence": "TGTTCCGAAGGTTGTACACACATAGAAATATACATA [CACACA_site3874]", "gcPBM binding intensity (ln)": "11.6 ± 0.74"}, {"sequence": "ATAAATACACACAAGTGTACATACTTCTATAAATAT [XGTACX_site1845]", "gcPBM binding intensity (ln)": "11.3 ± 0.96"}, {"sequence": "AGTCTGAATAAAATTACACACATATACAGATATATA [CACACA_site5054]", "gcPBM binding intensity (ln)": "9.8 ± 0.014"}, {"sequence": "TTATATATTAATAGTAGTACTATATTGAATCACCCC [XGTACX_site2868]", "gcPBM binding intensity (ln)": "11.3 ± 0.85"}, {"sequence": "CAAAGGAAATGGTGTACACAATTTTTCCTTTTTCGT [CACACA_site4800]", "gcPBM binding intensity (ln)": "11.8 ± 1.2"}, {"sequence": "AGATAAAAAAAGTACACACACACATATATTTATATA [CACACA_site7437]", "gcPBM binding intensity (ln)": "11.8 ± 1.2"}, {"sequence": "GGTAGTTATTATCTCCGTACTTATAAAGAAAAAAGG [XGTACX_site4674]", "gcPBM binding intensity (ln)": "10.9 ± 0.63"}, {"sequence": "TTTACACGTACGTGTACACACAAAAATATGTTTTTA [CACACA_site995]", "gcPBM binding intensity (ln)": "11.6 ± 0.89"}, {"sequence": "TTTTCTTACATGAGTGTACACACTTTTTTTCAGAAA [CACACA_site70]", "gcPBM binding intensity (ln)": "11.6 ± 0.91"}, {"sequence": "AAAAAAAAAAAACATACACACATACATACAGATATA [CACACA_site4681]", "gcPBM binding intensity (ln)": "9.94 ± 0.13"}, {"sequence": "AAAAGAAATATTTATACACACACACTAACATATATA [CACACA_site8580]", "gcPBM binding intensity (ln)": "10.09 ± 0.035"}, {"sequence": "TTTTTTTAAAATATGAGTACATAATATTGTAAAAAT [XGTACX_site6536]", "gcPBM binding intensity (ln)": "11.4 ± 0.9"}, {"sequence": "GTATATATATTTGTACGTACATATTGTTGTAAACAC [XGTACX_site8833]", "gcPBM binding intensity (ln)": "11.7 ± 0.71"}, {"sequence": "AAAAAAAAAAAAAAAAGTACAGACGTCAAAAAAAAA [XGTACX_site4817]", "gcPBM binding intensity (ln)": "11.6 ± 0.76"}, {"sequence": "GTGTAGGCAAAAAGTTGTACGCCTAAAATCTATATA [XGTACX_site8912]", "gcPBM binding intensity (ln)": "11.7 ± 1.1"}, {"sequence": "TTAAATGAAAAAATATGTACGTATAATAAGAAATAT [XGTACX_site6619]", "gcPBM binding intensity (ln)": "11.6 ± 0.87"}, {"sequence": "AATTAATAAGAAAGGTGTACAGAAAAAAAAAAATAT [XGTACX_site2106]", "gcPBM binding intensity (ln)": "11.5 ± 0.8"}, {"sequence": "AATAAAATAATAGGCACACATATATATATATATTAT [CACACA_site273]", "gcPBM binding intensity (ln)": "10.1 ± 0.26"}, {"sequence": "AAATTTAAATAATGTGCGCATCTTAATATATATAAG [GTGCAC_site9890]", "gcPBM binding intensity (ln)": "10.2 ± 0.13"}, {"sequence": "TATAACATTATTTTGTGTACACATTCGGTTATATTA [XGTACX_site6310]", "gcPBM binding intensity (ln)": "12 ± 1.1"}, {"sequence": "TCTTTTGTTTAACCTACATGCAGAATATAAGTCTTC [TGCATGCA_site99]", "gcPBM binding intensity (ln)": "10 ± 0.2"}, {"sequence": "ATATATATATTAACAATACACACGTGTATACCTTAT [CACACA_site2217]", "gcPBM binding intensity (ln)": "10.38 ± 0.078"}, {"sequence": "GAAAGAATAAAATTTACACACATATATATATACATA [CACACA_site2250]", "gcPBM binding intensity (ln)": "9.745 ± 0.035"}, {"sequence": "TATAAATTATATATTTGTACGTATATCACATATATA [XGTACX_site7053]", "gcPBM binding intensity (ln)": "11.3 ± 0.84"}, {"sequence": "GAAATGTACAAATACGTACACACATATATATATATA [CACACA_site1541]", "gcPBM binding intensity (ln)": "11.6 ± 0.99"}, {"sequence": "TAGTTAATATGAAAAAGTACACGTTTCAGTGAAAGT [XGTACX_site7402]", "gcPBM binding intensity (ln)": "11.7 ± 1"}, {"sequence": "TGGTTAATATGTGAAAGTACATATTATATTAAAATG [XGTACX_site2636]", "gcPBM binding intensity (ln)": "11.1 ± 0.58"}, {"sequence": "CTTTATAATATTTGTTGTACACAAATATAACATATT [XGTACX_site709]", "gcPBM binding intensity (ln)": "11.6 ± 1.1"}, {"sequence": "TTTTTTTAATAAAAGTGTACCAAATTATATACACAT [XGTACX_site6811]", "gcPBM binding intensity (ln)": "11.1 ± 0.64"}, {"sequence": "AATAATTAAATATATTTATAACAGGAAAATATTTAT [XGTACX_negctrl_site175]", "gcPBM binding intensity (ln)": "10.2 ± 0.16"}, {"sequence": "TTGTATATATATGGAAAAATATATATATATATATAT [GTGCAC_negctrl_site591]", "gcPBM binding intensity (ln)": "10.3 ± 0.83"}, {"sequence": "ATTTAAATACAAAATTGTACTTTTCTATATTTAACA [XGTACX_site6146]", "gcPBM binding intensity (ln)": "11.3 ± 0.64"}, {"sequence": "TGTACGAGTCGTAGAGTGCAGTCTGGAGAAACGTAC [GTGCAC_site9682]", "gcPBM binding intensity (ln)": "11 ± 0.47"}, {"sequence": "CATACATTTAAAAAGTGTACGTATATGAAAAAAGGA [XGTACX_site6512]", "gcPBM binding intensity (ln)": "11.7 ± 1.1"}, {"sequence": "ATTTTTTTTTTTATTTTCTTTGAGATTATCTTAATT [CACACA_negctrl_site1209]", "gcPBM binding intensity (ln)": "9.78 ± 0.14"}, {"sequence": "AATTAAAAAAAATACACACACACATACACATATATA [CACACA_site3298]", "gcPBM binding intensity (ln)": "10.2 ± 0.22"}, {"sequence": "ATATAATAAACGTGTACACAATTAAATTATTATATA [CACACA_site5017]", "gcPBM binding intensity (ln)": "11.7 ± 1.1"}, {"sequence": "ATTAACACATTTAAGTGTACATATATAAATATATAT [XGTACX_site7098]", "gcPBM binding intensity (ln)": "11.4 ± 0.83"}, {"sequence": "TAAAAATGTGGACACACACACATATTTATATTTAAT [CACACA_site6827]", "gcPBM binding intensity (ln)": "11.4 ± 0.72"}, {"sequence": "TCTTATTATAAAAGGAGTACATCAATTAGATGTTCC [XGTACX_site8465]", "gcPBM binding intensity (ln)": "11.6 ± 1"}, {"sequence": "AATTTCCTTTTTTAAAGTACACAAAAGTTCACTTTG [XGTACX_site4460]", "gcPBM binding intensity (ln)": "11.6 ± 0.98"}]}]}
